Results: ChEMBL document CHEMBL3433997, “St. Jude Leishmania screening dataset” (2016)

Each compound was assayed against Hexose transporter 1 (Plasmodium falciparum) (UniProt O97467) (assay: ST_JUDE_LEISH: Cytotoxicity at 2uM final concentration against transgenic Leishmania Mexicana promastigotes LmPfHT that are glucose transport deficient and complemented with the Plasmodium falciparum hexose transporter. Activity is measured by DNA content using SYBR green in vitro).
Type: functional

SMILES	inhibition
CN1CCN(CCCN(Cc2cccc(-c3ccc(CNCc4ccc5c(c4)OCO5)cc3)c2)C(=O)Nc2ccccc2)CC1	4.4%
COc1cc2c(cc1OC)CN(CCc1ccc(NC(=O)c3cc4cc(OC(F)(F)F)ccc4[nH]3)cc1)CC2	3.67%
Cc1nc(C)c(-c2ccc(Oc3cc(Cl)cc(Cl)c3)cc2)c(O)c1Cl	3.03%
CCCN(Cc1ccc(OCC)cc1)Cc1cc(=O)c2cc(Cl)ccc2[nH]1	8%
COc1cc(F)c2ncc(Cl)c(CCN3CCC(NCc4cc5c(cn4)OCCO5)CC3)c2c1	41.5%
COCCCNc1nc2cc(OC)c(OC)cc2c2nc(-c3ccccc3)nn12	1.16%
CC1(C)N=C(NC(=O)Nc2ccc([N+](=O)[O-])cc2)N=C(N)N1OCc1cccc2ccccc12	4.36%
Cc1cc(Nc2ccc3c(c2)CCC3)n2ncnc2n1	0.55%
COc1ccc(Cl)cc1-c1nc(C(=O)NCCN2CCCCC2)c(C)s1	2.9%
Cc1cc(N(C)CCCN2CCCCC2)nc(Nc2ccc(Cl)cc2)n1	2.38%
CCn1cc(-c2nc(-c3cc(OC)cc(OC)c3)no2)c(=O)c2ccccc21	6.39%
Cc1ccc(CNC(=O)[C@H](CCCN)Nc2nc(Nc3ccccc3)ncc2C)cc1	0.93%
OC1CCCN(Cc2ccc(-c3ccc(-c4nc5ccccc5[nH]4)cc3)cc2)C1 (stereo not given)	7.95%
COc1ccc2nccc([C@@H](O)CN3CCC(NCc4nc5cc(F)cc(F)c5[nH]4)CC3)c2c1	4.04%
CC(C)(C)OC(=O)NCc1ccc(Nc2nnc(-c3ccc(OCC(=O)NCc4ccc(C(C)(C)C)cc4)c([N+](=O)[O-])c3)o2)cc1	1.65%
COc1ccc(Cn2cncc2CN(CCC(C)C)C(=O)c2ccc(Cl)nc2Cl)cc1	2.14%
Cc1ccccc1OCC(=O)Nc1ccc(-c2nc3cc4ccccc4cc3[nH]2)cc1	3.71%
CN1CCN(c2cc3c(cc2Br)CCN3C(=O)Nc2ccc(-c3cnc4ccccc4c3)cc2)CC1	100%
CC(=O)Nc1nc(C(=O)Nc2ccc(-c3ccc(-c4nc5cccc(C)c5[nH]4)cc3)cc2)cs1	9.18%
Cc1cc(N[C@@H](Cc2ccccc2)C(=O)NCc2cccs2)nc(NCCOc2ccccc2)n1	10.4%

SMILES	inhibition
CC(=O)Nc1ccc(CN2CCN(C(c3ccc(F)cc3)c3ccc(F)cc3)CC2)cc1	3.45%
Nc1ccc(-c2ccc3ccnc(N)c3c2)cn1	-1.53%
CCC1CCCCN1S(=O)(=O)c1ccc(NC(=O)c2cc(C)on2)cc1 (stereo not given)	0.15%
COc1cc(NC(=O)/C=C/c2ccccc2OC(F)(F)F)cc(OCCN2CCN(CCN3CCOCC3)CC2)c1	3.05%
Cc1ccc(NC(=O)c2ccc(CN3CCCN(Cc4cccc(O)c4)CC3)cc2)cc1F	6.4%
CCCCCN1CCC(NS(=O)(=O)c2cccc(C(=O)Nc3ccc(C(F)(F)F)cc3)c2)C1 (stereo not given)	1.94%
CC1CN(c2cnn(Cc3cccc(NC(=O)Nc4ccc(F)cc4[N+](=O)[O-])c3)c(=O)c2Cl)CC(C)N1 (stereo not given)	1.66%
O=C(NCc1cc2c(cc1Cl)OCO2)c1ccc(CNC2CCN(Cc3ccccc3)CC2)cc1	0.96%
CS(=O)(=O)NCCCNCc1ccc(-c2ccc(-c3nc4cc(C(F)(F)F)ccc4[nH]3)s2)cc1	2.03%
COc1ccc2nccc([C@@H](O)CN3CCC(NC[C@H](Cc4ccccc4)NC(=O)OC(C)(C)C)CC3)c2c1	2.02%
COc1ccc(Nc2nc(N3CCCC3)c3ccccc3n2)cc1	19.6%
Cc1ccc(Nc2c3ccccc3nc3ccc(C)cc23)cc1	7.1%
FC(F)(F)COc1ccc(CCNCCCCNCCc2ccc(OCC(F)(F)F)c3ccccc23)c2ccccc12	12.3%
O=C(Nc1ccc(Cl)cc1)c1ccc(CN2CCCN(Cc3ccc(F)cc3)CC2)cc1	1.23%
COc1ccc(C(C(=O)NC2CCN(C[C@H](O)c3ccnc4ccc(OC)cc34)CC2)N2CCN(c3ccc(F)cc3)CC2)cc1 (stereo not given in full)	1.23%
O=C(Nc1ccc(Br)cc1)c1cc(Br)ccc1NS(=O)(=O)c1cc(C(F)(F)F)cc(C(F)(F)F)c1	0.04%
O=C(NC1CCN(CC2(c3ccccc3)CCCC2)CC1)c1n[nH]cc1Cl	0.32%
CCCNCc1ccc(-c2ccc(CN(Cc3ccc4c(c3)OCO4)C(=O)[C@H]3CCCO3)cc2)nc1	10.6%
Cc1c(C)n(C2CCCC2)c2ncnc(OC3CCN(CC(=O)NCC4CC4)CC3)c12	5.47%
C=CCc1c(C(=O)NCC23CC4CC(CC(C4)C2)C3)nc2ccccc2c1O	0.27%
